This is a sample that favours compounds with a hit; in the whole collection about 11% have one here.
VP16 counter: inhibits Gal4-VP16 luciferase reporter, ROR gamma counter-screen. Drosophila S2 Gal4-VP16 UAS-luciferase, luminescence, 20 h. Potency, µM (top dose mostly 53.6 µM), actives largely listed as inhibitors. hit rate 3.5% among 310,000;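 further: Gal4-VP16 expression switched on by copper sulfate through the metallothionein promoter; nearly all actives have a fitted effect of over 50% in size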
IL1B secr inh: inflammasome signaling inhibition, IL-1 beta readout; THP-1 LPS/ATP IL-1B secretion, AlphaLISA, 16 h; hits give low values; activity change, % at 57.5 µM; hit rate 4.7% among 360,000; in the data active means activity change below about -50%; inconclusive means mostly about -30% to -49%
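Secreted IL-1B measured by AlphaLISA bead assay after 16 h compound exposure of THP-1 cells; compounds (final up to 57.5 uM) added 1 h before LPS (250 ng/mL) and ATP (1.25 mM) stimulation; lower signal means less secretion.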
SW480 rerep: induces DNA re-replication in SW480 colon adenocarcinoma cells | AID 624297 | SW480 DNA re-replication, Hoechst DNA content imaging, 48 h | hit rate 1.8% among 340,000 | Potency, µM (series often up to 46.1 µM), most hits filed as activators; further: nearly all actives have a fitted effect of over 55% in size
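First, 250 cells per well were seeded. Next, compound or vehicle (23 nL) was pinned in, plates sat 48 hr at 37 C. Finally Hoechst was added for 40 min before fluorescence scanning.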
RORg inh: inhibitors of mouse ROR gamma transcriptional activity; Potency, µM (top dose mostly 53.6 µM), hits mostly inhibitors; Drosophila S2 Gal4-RORgamma UAS-luciferase reporter, 20 h; hit rate 5.4% among 310,000; AID 2551; further: nearly all actives have a fitted effect of over 60% in size
Target sequence (P51450 whole entry, looked up, the tested form may be a part): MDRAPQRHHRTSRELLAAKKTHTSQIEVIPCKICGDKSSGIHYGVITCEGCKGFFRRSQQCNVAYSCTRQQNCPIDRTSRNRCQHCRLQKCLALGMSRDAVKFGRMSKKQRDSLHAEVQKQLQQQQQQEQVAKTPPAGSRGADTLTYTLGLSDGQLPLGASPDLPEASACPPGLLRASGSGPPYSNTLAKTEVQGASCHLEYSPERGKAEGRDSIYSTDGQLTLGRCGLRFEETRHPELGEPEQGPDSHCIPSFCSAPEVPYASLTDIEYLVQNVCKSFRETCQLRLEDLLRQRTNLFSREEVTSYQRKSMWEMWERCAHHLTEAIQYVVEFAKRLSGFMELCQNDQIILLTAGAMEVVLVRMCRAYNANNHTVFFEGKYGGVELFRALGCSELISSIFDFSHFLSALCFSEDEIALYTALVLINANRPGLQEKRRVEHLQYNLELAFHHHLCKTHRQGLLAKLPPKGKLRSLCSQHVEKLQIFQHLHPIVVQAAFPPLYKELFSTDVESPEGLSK
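Compounds are pin-transferred onto Drosophila Schneider cells expressing a copper-inducible Gal4–ROR gamma transactivation domain fusion. After 1 hr, copper sulfate is added to 700 uM final; luciferase is read 20 hr later.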
MCF10A rerep: DNA re-replication induction in MCF 10a cells. MCF 10A DNA re-replication, Hoechst nuclear intensity, 48 h. Potency, µM (titrated, usually from 46.1 µM), hits mostly activators. hit rate 2.9% among 350,000. AID 624296; further: nearly all actives have a fitted effect of over 50% in size
Hits are given with their value; – = inactive; ? = inconclusive; · = not tested or not shown; [ ] = remark or other dose. Unless noted, the call rests on the fitted dose curve; in most records, active means well fitted curve in the direction sought with a large enough effect; inconclusive means small, poorly fitted or top-dose-only effect, or another doubt; inactive means no such curve, though single readings can be large; an effect the other way counts as inactive or inconclusive.

SMILES | VP16 counter | IL1B secr inh | SW480 rerep | RORg inh | MCF10A rerep
COC(=O)[C@@H]1CC[C@H](C)[C@@H](c2ccc(C)cc2)N1C(=O)c1ccc(/C=N\OC[C@@H](C)[C@H](OCc2ccccc2)C(C)C)cc1 | –[10 µM] | · | · | –[10 µM] | ·
Cc1ccc2c(Cl)cc(Cl)c(OCC(=O)Nc3cc(C)on3)c2n1 | – | · | · | – | ·
Brc1ccc(CNCc2cccs2)cc1 | – | – | – | – | –
CCN1C(=O)CSc2ccc(C(=O)NC3CCCCC3)cc21 | – | – | – | – | –
CC(Sc1nncn1C)C(=O)Nc1ccc(Cl)cn1 (configuration not stated) | – | – | – | – | –
CC(OC(=O)c1ncc(Cl)c(Cl)c1Cl)C(=O)NC1(C#N)CCCCC1 (configuration not stated) | · | -92.4 | – | · | ?
CC1(c2ccccc2)CC(C)(C)N2C(=O)C3(C(C#N)=C(N)Oc4cc(O)ccc43)c3cccc1c32 (configuration not stated) | – | -50.7 | – | – | ?
C/C(=N\NC(=O)c1ccc2c(c1)OCCO2)c1ccccc1 | 7.94µM | – | – | 5.62µM | –
CC(C)Cc1nc2oc3c(Cl)ncnc3c2c2c1CCCC2 | – | – | – | – | 29µM
Cc1cccc(C)c1NC(=O)COC(=O)c1cc(-c2cccnc2)nc2ccccc12 | – | – | – | – | 11.6µM
CCCCCC(=O)Nc1ccc2ccccc2c1 | – | – | – | – | ?
Cc1cccc2c(=O)cc(C(F)(F)F)[nH]c12 | ? | – | – | ? | –
CC1(C)CC(NC(=O)c2ccc(Cl)c(S(=O)(=O)N(Cc3ccccc3)c3ccccc3)c2)CC(C)(C)N1 | · | -110 | ? | · | ?
N#Cc1c(-c2ccc(Cl)cc2)c(-c2ccc(Cl)cc2)nn(CCOC(=O)CCC(=O)O)c1=O | · | – | ? | · | 1.84µM
NC(=N\N=CCc1ccccc1)/C(N)=N/N=CCc1ccccc1 | · | – | – | · | –
O=C(NCc1ccccc1)C1C(c2ccc3c(c2)OCO3)=Nc2ccccc2N1C(=O)c1cccc2ccccc12 (configuration not stated) | · | – | · | · | ·
CCCN1CNC(=S)N(c2ccccc2C)C1 | ? | – | – | 11µM | –
CC(C)(C)c1ccc(C(=O)NCCCN2CCN(CCCNC(=O)c3ccc(C(C)(C)C)cc3)CC2)cc1 | 12.6µM | -80.6 | ? | 7.08µM | 16.4µM
Cc1cc(-c2ccccc2)nc(N/N=C/c2ccc(O)cc2)n1 | · | -100.3 | – | · | ?
O=C(Nc1cccc(-c2cscn2)c1)C1CCN(Cc2ccc(CO)o2)CC1 | – | – | – | – | –
Cc1ccc(C(=O)OCC(=O)N(C)c2c(N)n(Cc3ccccc3)c(=O)[nH]c2=O)s1 | · | – | ? | · | –
Cc1ccc(N2CCN(c3ccc(NCc4nc5ccccc5n4C)cc3)CC2)cc1 | – | – | – | 11µM | ?
CCOC(=O)C1=NN(c2ccccc2)C(c2ccccc2)CC1=O (configuration not stated) | – | – | – | – | –
C[C@@H]1OC(OC2CC[C@@]3(C)C(CC[C@@]4(C)C3CC=C3C5CC(C)(C)CC[C@]5(C(=O)OC5OCC(O)[C@@H](O)[C@@H]5OC5O[C@@H](C)[C@H](O[C@H]6OC(CO)C(O)C(O)C6O)C(O)C5O)C(O)C[C@@]34C)C2(C)C)C(O)C(O)[C@H]1OC1OCC(O)C(O)[C@H]1O (some centres not stated) | ? | · | · | – | ·
COc1cc(NC(=S)NCCCO)c(OC)cc1Cl | – | – | – | – | –
SMILES | VP16 counter | IL1B secr inh | SW480 rerep | RORg inh | MCF10A rerep
O=C1c2ccccc2-c2nnc(-c3ccc(O)cc3)cc21 | ? | – | – | ? | ?
CCc1cccc(CC)c1NC(=O)c1ccc(-c2cc(Cl)ccc2Cl)o1 | · | – | · | · | ·
CC(=O)N1c2ccc(S(=O)(=O)NCC3CCC(C(=O)NCc4ccco4)CC3)cc2CC1C (configuration not stated) | – | – | – | – | –
COc1ccc(Cn2c(=O)[nH]c3cc(C(=O)Nc4ccc(N5CCN(C)CC5)cc4)ccc32)cc1 | – | -59 | – | – | –
C=CCn1c(SCC(=O)N2CC(=O)Nc3ccccc32)nc2scc(-c3ccccc3)c2c1=O | – | -52.0 | – | – | –
O=C(NCc1ccc(F)cc1)C1CCCN1S(=O)(=O)c1ccccc1C(F)(F)F (configuration not stated) | · | – | – | · | –
COc1ccccc1CNc1ccnc(-c2ccccc2OC)n1 | – | · | · | – | ·
C=C(C)COc1ccc(-c2nc(N)ncc2Oc2ccc(OC)cc2)c(O)c1 | – | – | – | – | ?
CCOC(=O)CCc1nc2ccccc2[nH]c1=O | – | – | – | – | –
COc1cccc2sc3cc(NCc4ccc(C)o4)ccc3c(=O)c12 | · | – | 18µM | · | 21µM
Cc1cccc(S(=O)(=O)Nc2cc(Cl)ccc2N2CCOCC2)c1 | · | – | – | · | –
O=C(c1ccc(OC2CCN(Cc3ccccc3C(F)(F)F)CC2)cc1)N1CCCCC1 | ? | -84.7 | ? | – | ?
COc1ccc(OC)c(C2C(C#N)=C(N)Oc3cc(N)ccc32)c1 (configuration not stated) | – | – | ? | – | –[0.0737 µM]
COc1cc(C(=O)N/N=C(\c2ccccc2)c2ccccn2)cc(OC)c1OC | 1.26µM | – | ? | 1.26µM | 18.4µM
O=C(Nc1ccccc1NC(=O)NC1CCCCC1)NC1CCCCC1 | · | -69 | ? | –[0.365 µM] | 3.7µM
O=S(=O)(c1ccccc1)c1nc(-c2ccco2)oc1NCCN1CCOCC1 | – | – | – | – | –
N#CCCN(NC(=O)OCc1ccccc1)C(=O)OCc1ccccc1 | · | – | – | · | –
CCOC(=O)NC(=O)CSc1nnnn1-c1ccc(Cl)cc1 | – | – | 5.2µM | – | 1.8µM
CCC(C)N(C(=O)CSc1nc2ccc(OC)cc2[nH]1)C1CCS(=O)(=O)C1 (configuration not stated) | · | – | – | · | –
CC(C)c1ccc(NC(=S)Nc2cccc3ccccc23)cc1 | 7.08µM | – | – | 3.55µM | ?
CCCCN1C(=O)C(CC(=O)NCc2cccs2)CC(C(=O)N(CC)CC)=C1C (configuration not stated) | · | – | · | · | ·
CN(CC(=O)Nc1ccccc1Br)Cc1nc2ccccc2c(=O)[nH]1 | – | – | – | 28.2µM | –
O=Nc1ccc(NOC(=O)c2ccc(Br)cc2)cc1 | – | · | · | – | ·
Cc1ccc(S(=O)(=O)Nc2ccc(C(=O)NCCCn3ccnc3)cc2)cc1[N+](=O)[O-] | · | – | – | · | –
CN(C)/C=N/c1nc(-c2ccc3ccccc3c2)cs1 | – | -60.6 | – | – | –
SMILES | VP16 counter | IL1B secr inh | SW480 rerep | RORg inh | MCF10A rerep
CCOc1ccc(CCN2C(=O)C(=O)N([C@@H](CC(C)C)CN3CCC[C@H]3CN3C(=O)C(=O)NC[C@@H]3Cc3ccc(O)cc3)C[C@@H]2CC(C)C)cc1 | · | -53.7 | · | · | ·
CC(=O)OC[C@H]1O[C@@H](CCO/N=C2/[C@H]3O[C@@H]3[C@@H](O)[C@H]3[C@H]2CCn2c(=O)n(-c4ccccc4)c(=O)n23)C=C[C@@H]1OC(C)=O | –[10 µM] | · | · | –[10 µM] | ·
Cc1ccc(CNC(=O)CO/N=C/c2ccc(C(C)(C)C)cc2)cc1 | 7.9µM | – | – | –[10 µM] | ?
Cc1cc(C)n(CCCC(=O)O)n1 | – | -67 | – | – | –
COc1ccc(-n2c(=O)[nH]c3cc(C(=O)NCCc4ccc(Cl)cc4)ccc3c2=O)cc1OC | – | – | ? | ? | 14.6µM
O=c1oc(=S)oc2c1[C@H](c1ccc(Cl)cc1)O[C@H](C1CC1)C2 | · | – | · | · | ·
CCN1CCN(c2ccc(S(=O)(=O)N3CCOCC3)cc2NC(=O)C(C)Oc2cccc(Cl)c2)CC1 (configuration not stated) | · | ? | – | · | –

Screening results as filed in PubChem.
